The structures appear in SMILES notation. Results filed as inconclusive are left out. The source made the active and inactive calls. The calls were made as follows, unless noted: active = hit-call score of the fitted dose curve at least 0.9, where 1 is the maximum; inactive = score below 0.9.

Assay [1] in a line: ATG_RORE_CIS: Attagene CIS-FACTORIAL HepG2 Assay for human RAR-related Orphan Receptor Element (RORE) (AID 2282959). The note with it: HepG2 Attagene cis-factorial RORE reporter, mRNA; actives raise or lower the signal. The essentials: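 Measured here: transcript induction of a cis-regulated reporter in HepG2 cells transiently transfected via FuGene 6. After 24 h, RNA was processed by RT-PCR and fluorescent capillary electrophoresis; DMSO defined baseline activity.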

Assay [2] can be described thus: ATG_Sox_CIS: Attagene CIS-FACTORIAL HepG2 Assay for human SRY-box transcription factor (SOX) (AID 2282960). The note with it: HepG2 Attagene cis-factorial SOX reporter, mRNA; actives raise or lower the signal. The essentials:
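Using transiently transfected HepG2 cells, reporter transcription driven by cis elements was assessed 24 h after dosing. Signal was fluorescence of capillary-separated RT-PCR products, with DMSO defining baseline activity.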

In assay [3] the target is Transcription factor Sp1 (Homo sapiens) (UniProt P08047). As to the kind of experiment: ATG_Sp1_CIS: Attagene CIS-FACTORIAL HepG2 Assay for human Specificity Protein 1 (Sp1) (AID 2282961). The note with it: HepG2 Sp1 cis-reporter transcription, actives raise or lower the signal. An outline of the steps:
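After transient transfection of HepG2 cells with cis-promoter reporter units and 24 h chemical treatment, reporter transcripts were quantified by RT-PCR and capillary electrophoresis fluorescence. Gain- and loss-of-signal fitted against DMSO.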

Assay [4] can be described thus: ATG_SREBP_CIS: Attagene CIS-FACTORIAL HepG2 Assay for human Sterol Regulatory Element Binding (SREBP) (AID 2282962). Particulars: HepG2 Attagene cis-factorial SREBP reporter, mRNA; actives raise or lower the signal. An outline of the steps: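 Twenty-four hours after chemical dosing of transfected HepG2 cultures, reporter RNA was converted to cDNA, amplified, end-labelled with 6-FAM and resolved by capillary electrophoresis. Responses were fitted relative to DMSO.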

Assay [5] addresses Signal transducer and activator of transcription 3 (Homo sapiens) (UniProt P40763). The assay can be described thus: ATG_STAT3_CIS: Attagene CIS-FACTORIAL HepG2 Assay for human Signal Transducer and Activator of Transcription 3 (STAT3) (AID 2282963). The note with it: HepG2, Attagene cis-factorial STAT3 reporter transcription; actives raise or lower the signal. An outline of the steps: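 Endogenous STAT3-responsive cis-element activity was read in transiently transfected HepG2 cells after 24 h treatment. Reporter transcripts were quantified via RT-PCR and capillary electrophoresis, with DMSO as negative control and bidirectional curve fitting.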

Assay [6] is described as follows: ATG_TA_CIS: Attagene CIS-FACTORIAL HepG2 Assay for human TA Basal Promoter (AID 2282964). The note with it: HepG2 Attagene CIS-factorial TA basal promoter reporter; actives raise or lower the signal. The essentials:
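Multiplexed mRNA reporter assay, HepG2, 24 h. Reporter cDNA amplified, 6-FAM primer-extended, HpaI-cut, CE-sized; DMSO = negative control and baseline.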

Assay [7] in a line: ATG_TCF_b_cat_CIS: Attagene CIS-FACTORIAL HepG2 Assay for human T-Cell-Factor with beta-catenin (TCF/b-cat) (AID 2282965). The note with it: HepG2 TCF/beta-catenin cis-reporter transcription, actives raise or lower the signal. The essentials: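 Endogenous TCF/LEF activity read as reporter transcript level via RT-PCR and capillary electrophoresis fluorescence in transfected HepG2, 24 h exposure; gain or loss of signal fitted against DMSO controls.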

Assay [8] is described as follows: ATG_TAL_CIS: Attagene CIS-FACTORIAL HepG2 Assay for human TAL Basal Promoter (AID 2282966).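 Also: background control endpoint measuring basal TAL promoter reporter mRNA not a specific factor.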 Particulars: HepG2 Attagene cis-factorial TAL promoter reporter; actives raise or lower the signal. An outline of the steps:
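HepG2 cells transiently transfected with multiplexed cis-promoter reporter units, dosed 24 h. Reporter mRNA quantified by RT-PCR, 6-FAM labelling, HpaI digestion and capillary electrophoresis; TAL basal promoter serves as background control, fitted bidirectionally versus DMSO.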

Assay [9] in a line: ATG_TGFb_CIS: Attagene CIS-FACTORIAL HepG2 Assay for human Transforming Growth Factor (TGF) (AID 2282967). Particulars: HepG2 Attagene CIS TGFb reporter, mRNA transcription; actives raise or lower the signal. The essentials: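 Transcript-level reporter readout: HepG2 transfectants, 24 h exposure, RNA to cDNA, reporter-specific PCR, fluorescent primer extension, capillary sizing against ROX standards. Gain- or loss-of-signal relative to DMSO.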

Assay [10] can be described thus: ATG_VDRE_CIS: Attagene CIS-FACTORIAL HepG2 Assay for human Vitamin D Receptor Element (VDRE) (AID 2282968). The note with it: HepG2 VDRE cis-reporter transcription, actives raise or lower the signal. The essentials:
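Reporter mRNA induction, quantified by capillary electrophoresis of fluorescently labelled RT-PCR products, was read 24 h after dosing HepG2 cells carrying transiently transfected cis-regulated reporter units; gain or loss relative to DMSO.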

Assay [11] deals with Nuclear receptor subfamily 1 group I member 3 (Homo sapiens) (UniProt Q14994). As to the kind of experiment: ATG_CAR_TRANS: Attagene TRANS-FACTORIAL HepG2 Assay for human Constitutive Androstane Receptor (CAR) (AID 2282969; active = hit-call score of the fitted dose curve at least 0.9, where 1 is the maximum;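 also: activators raise reporter mRNA above DMSO so AC50 marks induction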). Particulars: HepG2 Attagene TRANS-FACTORIAL CAR reporter. The essentials:
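Readout is reporter mRNA induction, quantified by fluorescent primer extension and capillary electrophoresis after RT-PCR. Cells were HepG2 transiently carrying chimeric NR-Gal4 constructs with GAL4-UAS reporters, treated for 24 h; activity scored upward from DMSO.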

The target in assay [12] is Steroid hormone receptor ERR1 (Homo sapiens) (UniProt P11474). The assay can be described thus: ATG_ERRa_TRANS: Attagene TRANS-FACTORIAL HepG2 Assay for human Estrogen-Related Receptor alpha (ERRa) (AID 2282971; active = hit-call score of the fitted dose curve at least 0.9, where 1 is the maximum). The note with it: HepG2 Attagene TRANS reporter, ERRa transactivation. An outline of the steps:
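HepG2 cells transiently transfected with GAL4-UAS reporter units and chimeric NR-Gal4 constructs; after 24 hour compound incubation, reporter mRNA quantified by RT-PCR, fluorescent labelling and capillary electrophoresis, gain of signal versus DMSO.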

In assay [13] the target is X-box-binding protein 1 (Homo sapiens) (UniProt P17861). As to the kind of experiment: ATG_Xbp1_CIS: Attagene CIS-FACTORIAL HepG2 Assay for human X-box Binding Protein 1 (XBP1) (AID 2282972). The note with it: HepG2 XBP1 cis-element reporter, Attagene multiplex; actives raise or lower the signal. An outline of the steps:
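After a 24-hour chemical exposure of HepG2 cells carrying cis-regulated reporters, reporter mRNA levels are assessed. Quantification uses RT-PCR, 6-FAM labelling and capillary electrophoresis. Gain- or loss-of-signal is fitted against DMSO.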

A short description of assay [14]: ATG_M_19_TRANS: Attagene TRANS-FACTORIAL HepG2 Assay for M19 Transcription Factor (Internal Marker) (AID 2282974; active = hit-call score of the fitted dose curve at least 0.9, where 1 is the maximum). The note with it: HepG2 Attagene TRANS-FACTORIAL M19 internal marker reporter. An outline of the steps: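 Gain-of-signal in reporter mRNA, relative to DMSO, was scored from capillary electrophoresis fluorescence. HepG2 cells carried transiently transfected multiple reporter transcription units and were incubated with test chemicals for 24 h.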

In assay [15] the target is Estrogen-related receptor gamma (Homo sapiens) (UniProt P62508). As to the kind of experiment: ATG_ERRg_TRANS: Attagene TRANS-FACTORIAL HepG2 Assay for human Estrogen-Related Receptor gamma (ERRg) (AID 2282977; active = hit-call score of the fitted dose curve at least 0.9, where 1 is the maximum;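 also: hits increase reporter signal over DMSO so potencies reflect activators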). Particulars: HepG2 Attagene TRANS reporter, ERRg transactivation. An outline of the steps:
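HepG2 cells transiently transfected with multiplexed GAL4-UAS reporter units driven by chimeric NR-Gal4 proteins; 24 h exposure. Reporter mRNA quantified by RT-PCR, fluorescent labelling, HpaI digestion and capillary electrophoresis; gain of signal vs DMSO.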

Assay [16] concerns the target Bile acid receptor (Homo sapiens) (UniProt Q96RI1). As to the kind of experiment: ATG_FXR_TRANS: Attagene TRANS-FACTORIAL HepG2 Assay for Farnesoid X Receptor (FXR) (AID 2282979; active = hit-call score of the fitted dose curve at least 0.9, where 1 is the maximum;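 also: hits raise reporter mRNA above DMSO so AC50 marks FXR activation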). Particulars: HepG2 Attagene TRANS FXR-GAL4 reporter transcription. The essentials:
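HepG2 cells were transiently transfected with GAL4-UAS reporters driven by chimeric NR-Gal4 proteins and dosed for 24 h. Reporter mRNA was quantified by RT-PCR, fluorescent labelling, HpaI digestion and capillary electrophoresis, with gain of signal scored versus DMSO.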

The target of assay [17] is Estrogen receptor (Homo sapiens) (UniProt P03372). As to the kind of experiment: ATG_ERa_TRANS: Attagene TRANS-FACTORIAL HepG2 Assay for human Estrogen Receptor alpha (ERa) (AID 2282970; active = hit-call score of the fitted dose curve at least 0.9, where 1 is the maximum). The note with it: HepG2 Attagene TRANS ERa GAL4 reporter, mRNA. The essentials: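 HepG2 cells transiently transfected with multiplexed GAL4-UAS reporter units read out chimeric NR-Gal4 activity. After 24 h compound exposure, reporter mRNA was quantified by RT-PCR, 6-FAM labeling, HpaI digestion and capillary electrophoresis, relative to DMSO.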
Estrogen receptor (Homo sapiens), sequence (P03372 whole entry, looked up, the tested form may be a part): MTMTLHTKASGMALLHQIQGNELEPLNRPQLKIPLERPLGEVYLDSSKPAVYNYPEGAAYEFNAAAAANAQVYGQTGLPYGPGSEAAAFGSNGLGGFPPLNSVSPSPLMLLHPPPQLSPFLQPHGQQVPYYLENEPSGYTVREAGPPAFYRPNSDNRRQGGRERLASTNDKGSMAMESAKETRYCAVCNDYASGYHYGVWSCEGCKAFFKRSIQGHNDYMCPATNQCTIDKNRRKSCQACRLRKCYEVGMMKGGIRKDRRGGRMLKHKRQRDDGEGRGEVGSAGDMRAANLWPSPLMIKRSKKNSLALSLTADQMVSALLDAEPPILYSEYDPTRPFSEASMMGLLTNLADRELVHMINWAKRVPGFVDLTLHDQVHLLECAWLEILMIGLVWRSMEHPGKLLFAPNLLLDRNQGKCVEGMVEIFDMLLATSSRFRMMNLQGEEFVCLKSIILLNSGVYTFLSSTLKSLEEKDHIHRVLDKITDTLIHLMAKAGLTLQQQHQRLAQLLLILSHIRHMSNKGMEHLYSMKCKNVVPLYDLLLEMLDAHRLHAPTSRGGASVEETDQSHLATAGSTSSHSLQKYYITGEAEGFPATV

Assay [18] concerns the target Glucocorticoid receptor (Homo sapiens) (UniProt P04150). As to the kind of experiment: ATG_GR_TRANS: Attagene TRANS-FACTORIAL HepG2 Assay for human Glucocorticoid Receptor (GR) (AID 2282978; active = hit-call score of the fitted dose curve at least 0.9, where 1 is the maximum;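 also: activators score as hits since higher reporter transcript over DMSO is fitted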). The note with it: HepG2 Attagene TRANS GR reporter, mRNA transcription. The essentials:
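HepG2 transient transfection, multiple reporter units, GAL4-UAS under NR-GAL4 chimera control. 24 h treatment. Reporter mRNA by RT-PCR/CE fluorescence, DMSO as negative control.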

Nuclear receptor subfamily 1 group I member 3 (Homo sapiens), sequence (Q14994 whole entry, looked up, the tested form may be a part): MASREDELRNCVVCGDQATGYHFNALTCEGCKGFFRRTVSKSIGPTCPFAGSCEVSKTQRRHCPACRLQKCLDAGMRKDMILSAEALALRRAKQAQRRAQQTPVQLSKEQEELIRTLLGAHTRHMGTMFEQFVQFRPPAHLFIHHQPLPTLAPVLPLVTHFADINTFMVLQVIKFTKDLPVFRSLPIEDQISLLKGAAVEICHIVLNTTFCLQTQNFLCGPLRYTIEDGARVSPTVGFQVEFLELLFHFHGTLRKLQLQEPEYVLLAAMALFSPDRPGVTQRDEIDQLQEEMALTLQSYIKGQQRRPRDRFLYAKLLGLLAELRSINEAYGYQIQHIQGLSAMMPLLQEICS
Signal transducer and activator of transcription 3 (Homo sapiens), sequence (P40763 whole entry, looked up): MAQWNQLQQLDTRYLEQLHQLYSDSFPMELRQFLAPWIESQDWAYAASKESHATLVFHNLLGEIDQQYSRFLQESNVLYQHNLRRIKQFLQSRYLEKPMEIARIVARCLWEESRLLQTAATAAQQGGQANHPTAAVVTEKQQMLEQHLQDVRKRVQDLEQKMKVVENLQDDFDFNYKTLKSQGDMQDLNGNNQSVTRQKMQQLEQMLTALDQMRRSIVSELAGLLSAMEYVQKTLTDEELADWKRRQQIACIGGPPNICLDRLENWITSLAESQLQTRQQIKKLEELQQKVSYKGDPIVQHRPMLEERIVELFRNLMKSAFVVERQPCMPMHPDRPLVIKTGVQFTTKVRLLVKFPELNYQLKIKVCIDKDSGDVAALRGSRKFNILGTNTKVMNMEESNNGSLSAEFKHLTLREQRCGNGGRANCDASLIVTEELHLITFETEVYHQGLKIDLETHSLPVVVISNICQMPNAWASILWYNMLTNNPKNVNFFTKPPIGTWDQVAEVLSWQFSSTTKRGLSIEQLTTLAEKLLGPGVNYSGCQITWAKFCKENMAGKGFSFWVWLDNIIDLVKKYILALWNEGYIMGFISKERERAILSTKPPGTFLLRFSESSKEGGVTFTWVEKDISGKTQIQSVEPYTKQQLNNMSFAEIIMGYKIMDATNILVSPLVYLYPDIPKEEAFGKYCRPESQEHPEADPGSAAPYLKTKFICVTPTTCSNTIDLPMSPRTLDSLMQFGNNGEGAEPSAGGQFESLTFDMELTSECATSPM
X-box-binding protein 1 (Homo sapiens), sequence (P17861 whole entry, looked up): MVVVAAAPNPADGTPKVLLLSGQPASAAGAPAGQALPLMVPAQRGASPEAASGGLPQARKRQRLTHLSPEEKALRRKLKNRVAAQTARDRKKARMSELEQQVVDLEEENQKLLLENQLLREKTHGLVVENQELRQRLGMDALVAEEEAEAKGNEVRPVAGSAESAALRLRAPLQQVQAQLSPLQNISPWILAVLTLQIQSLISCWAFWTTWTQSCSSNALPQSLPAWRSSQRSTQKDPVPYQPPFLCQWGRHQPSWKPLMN
Transcription factor Sp1 (Homo sapiens), sequence (P08047 whole entry, looked up): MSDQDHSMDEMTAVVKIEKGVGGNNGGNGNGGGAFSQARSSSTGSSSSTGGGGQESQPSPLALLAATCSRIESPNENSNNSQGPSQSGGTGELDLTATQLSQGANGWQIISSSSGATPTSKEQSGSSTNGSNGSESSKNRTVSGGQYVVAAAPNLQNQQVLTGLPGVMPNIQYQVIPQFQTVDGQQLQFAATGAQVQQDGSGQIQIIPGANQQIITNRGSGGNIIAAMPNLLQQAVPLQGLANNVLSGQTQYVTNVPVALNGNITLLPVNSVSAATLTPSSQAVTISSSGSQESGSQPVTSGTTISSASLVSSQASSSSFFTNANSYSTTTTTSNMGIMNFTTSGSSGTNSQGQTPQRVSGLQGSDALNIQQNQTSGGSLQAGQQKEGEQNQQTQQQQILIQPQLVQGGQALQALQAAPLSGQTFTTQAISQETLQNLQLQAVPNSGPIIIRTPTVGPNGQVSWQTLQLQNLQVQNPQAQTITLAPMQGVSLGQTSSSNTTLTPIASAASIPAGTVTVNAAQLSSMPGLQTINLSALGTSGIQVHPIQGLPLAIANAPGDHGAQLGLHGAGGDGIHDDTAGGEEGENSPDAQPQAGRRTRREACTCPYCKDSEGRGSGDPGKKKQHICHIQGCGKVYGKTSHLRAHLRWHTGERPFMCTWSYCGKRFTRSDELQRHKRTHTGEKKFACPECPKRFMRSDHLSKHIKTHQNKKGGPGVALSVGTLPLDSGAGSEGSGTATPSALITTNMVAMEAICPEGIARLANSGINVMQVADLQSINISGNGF
Bile acid receptor (Homo sapiens), sequence (Q96RI1 whole entry, looked up, the tested form may be a part): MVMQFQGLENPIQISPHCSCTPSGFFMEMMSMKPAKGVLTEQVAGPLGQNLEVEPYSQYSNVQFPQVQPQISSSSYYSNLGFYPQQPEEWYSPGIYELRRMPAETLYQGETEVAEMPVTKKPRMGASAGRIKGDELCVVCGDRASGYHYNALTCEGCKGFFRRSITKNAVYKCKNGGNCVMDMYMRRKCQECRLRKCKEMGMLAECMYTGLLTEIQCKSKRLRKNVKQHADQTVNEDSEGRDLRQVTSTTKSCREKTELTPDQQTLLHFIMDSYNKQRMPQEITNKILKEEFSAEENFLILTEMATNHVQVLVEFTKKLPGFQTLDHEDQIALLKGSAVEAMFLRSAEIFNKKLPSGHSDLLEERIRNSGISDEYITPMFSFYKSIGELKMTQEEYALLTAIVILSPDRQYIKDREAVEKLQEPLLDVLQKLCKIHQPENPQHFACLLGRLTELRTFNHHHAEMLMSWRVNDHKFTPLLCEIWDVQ
Estrogen-related receptor gamma (Homo sapiens), sequence (P62508 whole entry, looked up, the tested form may be a part): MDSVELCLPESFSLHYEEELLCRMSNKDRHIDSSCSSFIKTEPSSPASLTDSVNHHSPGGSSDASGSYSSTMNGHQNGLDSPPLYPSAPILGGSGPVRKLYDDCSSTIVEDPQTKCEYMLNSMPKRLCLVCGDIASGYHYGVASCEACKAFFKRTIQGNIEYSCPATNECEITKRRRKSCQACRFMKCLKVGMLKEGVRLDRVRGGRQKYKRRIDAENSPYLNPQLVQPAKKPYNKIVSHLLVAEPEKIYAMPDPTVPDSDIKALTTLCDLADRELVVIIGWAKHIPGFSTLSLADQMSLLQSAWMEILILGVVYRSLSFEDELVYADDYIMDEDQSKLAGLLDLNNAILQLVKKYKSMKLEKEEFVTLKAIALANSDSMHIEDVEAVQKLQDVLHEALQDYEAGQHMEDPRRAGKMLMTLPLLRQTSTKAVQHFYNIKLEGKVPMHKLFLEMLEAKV
Glucocorticoid receptor (Homo sapiens), sequence (P04150 whole entry, looked up, the tested form may be a part): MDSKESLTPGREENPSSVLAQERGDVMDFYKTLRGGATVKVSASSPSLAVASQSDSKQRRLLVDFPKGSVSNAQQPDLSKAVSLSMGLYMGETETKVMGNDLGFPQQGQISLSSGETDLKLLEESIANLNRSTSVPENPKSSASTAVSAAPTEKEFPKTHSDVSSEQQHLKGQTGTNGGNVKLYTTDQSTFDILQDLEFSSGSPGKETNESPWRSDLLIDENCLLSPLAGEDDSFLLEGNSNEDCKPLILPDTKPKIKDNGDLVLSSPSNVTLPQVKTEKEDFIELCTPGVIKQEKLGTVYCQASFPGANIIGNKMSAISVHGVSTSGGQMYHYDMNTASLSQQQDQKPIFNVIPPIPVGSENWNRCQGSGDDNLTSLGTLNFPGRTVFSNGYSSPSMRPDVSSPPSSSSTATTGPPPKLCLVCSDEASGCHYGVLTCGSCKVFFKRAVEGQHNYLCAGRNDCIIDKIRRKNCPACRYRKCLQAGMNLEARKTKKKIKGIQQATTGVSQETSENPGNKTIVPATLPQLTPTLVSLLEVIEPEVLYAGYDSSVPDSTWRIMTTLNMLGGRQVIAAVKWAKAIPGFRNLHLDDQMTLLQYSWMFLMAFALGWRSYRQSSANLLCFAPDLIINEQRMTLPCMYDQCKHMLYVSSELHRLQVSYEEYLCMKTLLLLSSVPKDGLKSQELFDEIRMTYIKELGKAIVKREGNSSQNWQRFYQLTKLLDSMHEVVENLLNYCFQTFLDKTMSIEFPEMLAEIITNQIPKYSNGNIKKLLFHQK
Steroid hormone receptor ERR1 (Homo sapiens), sequence (P11474 whole entry, looked up, the tested form may be a part): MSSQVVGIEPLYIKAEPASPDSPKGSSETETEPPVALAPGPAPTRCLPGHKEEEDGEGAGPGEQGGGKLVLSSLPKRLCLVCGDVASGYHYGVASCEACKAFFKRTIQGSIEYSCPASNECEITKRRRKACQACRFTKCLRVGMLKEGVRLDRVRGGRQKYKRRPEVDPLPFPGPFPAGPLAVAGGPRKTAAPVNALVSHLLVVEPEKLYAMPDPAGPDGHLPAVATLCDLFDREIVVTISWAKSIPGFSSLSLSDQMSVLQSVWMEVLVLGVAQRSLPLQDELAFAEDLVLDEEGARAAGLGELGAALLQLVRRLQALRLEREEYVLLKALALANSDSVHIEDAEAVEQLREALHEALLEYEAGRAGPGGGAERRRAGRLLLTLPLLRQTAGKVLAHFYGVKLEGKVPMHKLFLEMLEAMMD

As for `COCC(=O)N(c1c(C)cccc1C)[C@H](C)C(=O)OC`, the compound was called inactive in [1], in assay [2], in [3], in assay [4], in assay [5] and in assay [6]. Moreover, the compound was classed as inactive in assay [7], in assay [8], in assay [9], in assay [10], in assay [11] and in [12]. Besides, the outcome in [13], in assay [14] and in [15] was inactive.

What is called AC50 is the concentration at which the activity in the assay is half-maximal. As for `Nc1cccnc1`, the compound was classed as inactive in assay [1], in assay [2], in assay [3], in [4], in assay [5] and in [6]. The compound was classed as inactive in assay [7], in assay [8], in [9], in assay [11] and in assay [13]. The AC50 in assay [10] is 50.1 µM (active).

With `C[C@@H]1O[C@@H](O[C@H]2C[C@@H](O)[C@]3(CO)[C@H]4[C@H](O)C[C@]5(C)[C@@H](C6=CC(=O)OC6)CC[C@]5(O)[C@@H]4CC[C@]3(O)C2)[C@H](O)[C@H](O)[C@H]1O`, the call in assay [1], in assay [2], in assay [5], in assay [6], in [9] and in assay [10] was inactive. Further, the outcome in [11], in assay [14] and in assay [16] was inactive. The AC50 in [3] is 0.0716 µM (active); in assay [4], 0.0716 µM (active); in assay [7] it was 2.31 µM (active); in assay [8], 165 nM (active); in assay [13], 0.628 µM (active).

For the compound `CCOCn1c(-c2ccc(Cl)cc2)c(C#N)c(Br)c1C(F)(F)F`, the AC50 in [1] is 3.54 µM (active); in [2], 30.4 µM (active); in [3] it was 30.6 µM (active); in assay [4], 49 µM (active); in assay [5], 142 µM (active); in [7], 7.11 µM (active). Further, the AC50 in [9] was 25.6 µM (active); in [10], 1.79 µM (active); in assay [13], 2.71 µM (active). The result in assay [6], in [8], in [11], in assay [17], in [18] and in assay [16] was inactive.

On to `Cc1c([N+](=O)[O-])c(C)c([N+](=O)[O-])c(C(C)(C)C)c1[N+](=O)[O-]`, for which the compound was called inactive in assay [1], in [2], in assay [3], in assay [4], in assay [5] and in assay [6]. For the same compound, the compound was classed as inactive in [7], in [8], in assay [9], in assay [11] and in assay [15]. Also, the AC50 in assay [10] was 1.84 µM (active); in assay [17], 7.73 µM (active); in [13], 100 µM (active).

These data come from PubChem BioAssay (EPA / NIEHS).
